Rab9 promoter act = qHTS Assay for Rab9 Promoter Activators; Huh7 Rab9 promoter-luciferase reporter, luminescence, 24 h; Potency, µM (highest dose often 9.22 µM), for the others: at the top dose activation, negative = inhibition, hits mostly activators; actives 2.8% (n = 320,000); further: % of control where 0% means no effect; nearly all actives have a fitted effect of over 60% in size
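Huh7 cells stably carrying a Rab9 promoter-luciferase reporter, 1500 cells per well in OP-MEM I with 10% FBS, treated with compound 24 hours at 37C. Luciferase activity read by luminescence after 10 minutes with Amplite reagent.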
ELG1 genotoxic = qHTS screen for small molecules that induce genotoxicity in human embryonic kidney (HEK293T) cells expressing luciferase-tagged ELG1 | AID 504466, 2011 | Potency, µM (top dose mostly 46 µM), inactives show at the highest dose activity change, positive = activation, actives largely listed as activators | HEK293T ELG1-luciferase reporter, luminescence, 16 h | actives 1.3% (n = 330,000); further: % of control where 0% means no effect; nearly all actives have a fitted effect of over 60% in size
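Genotoxic stress is detected as increased luminescence from luciferase-tagged ELG1 in HEK293T cells, measured with ONE-Glo after a 16 hr treatment at 37 °C.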
SMN2 splice up = qHTS Assay for Enhancers of SMN2 Splice Variant Expression; HEK293 SMN2-luciferase splicing reporter, luminescence, 30-36 h; Potency, µM (titrated, usually from 46.1 µM), for the others: at the highest dose activity change, positive = activation, usual class: activators; actives 2.8% (n = 210,000); further: % of control where 0% means no effect; nearly all actives have a fitted effect of over 55% in size
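HEK293 cells carry an SMN2 […]–luciferase reporter in which exon 7 inclusion puts luciferase in frame. Cells were plated 10-12 h before compound addition, then incubated 30-36 h at 37C. ONE-Glo luminescence was read; sodium butyrate at 4.5 mM final served as control.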
NPC1 promoter act = qHTS Assay for NPC1 Promoter Activators. AID 485313, 2010. actives 2.4% (n = 320,000). Potency, µM (doses to about 9.22 µM), for inactives: top-dose activation, hits mostly activators. Huh7 NPC1 promoter luciferase reporter, 24 h; further: % of control where 0% means no effect; nearly all actives have a fitted effect of over 60% in size
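Luciferase expression driven by the NPC1 promoter was measured in stably transfected Huh7 cells after a 24 h compound incubation, using a luciferase reagent and a luminescence read.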
FLuc counter = qHTS profiling assay for firefly luciferase inhibitor/activator using purifed enzyme and Km concentrations of substrates (counterscreen for miR-21 project) | Luciferin 4-monooxygenase (Photinus pyralis), P08659 | purified FLuc, Km substrates, luminescence inhibition | Potency, µM (top dose mostly 57.5 µM), for inactives: at the top dose activity change, negative = inhibition, actives largely listed as inhibitors | actives 6.9% (n = 360,000);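 further: plate controls were vehicle for no effect and reference inhibitor for full effect; nearly all actives have a fitted effect of over 55% in size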
Target sequence (P08659 whole entry, looked up): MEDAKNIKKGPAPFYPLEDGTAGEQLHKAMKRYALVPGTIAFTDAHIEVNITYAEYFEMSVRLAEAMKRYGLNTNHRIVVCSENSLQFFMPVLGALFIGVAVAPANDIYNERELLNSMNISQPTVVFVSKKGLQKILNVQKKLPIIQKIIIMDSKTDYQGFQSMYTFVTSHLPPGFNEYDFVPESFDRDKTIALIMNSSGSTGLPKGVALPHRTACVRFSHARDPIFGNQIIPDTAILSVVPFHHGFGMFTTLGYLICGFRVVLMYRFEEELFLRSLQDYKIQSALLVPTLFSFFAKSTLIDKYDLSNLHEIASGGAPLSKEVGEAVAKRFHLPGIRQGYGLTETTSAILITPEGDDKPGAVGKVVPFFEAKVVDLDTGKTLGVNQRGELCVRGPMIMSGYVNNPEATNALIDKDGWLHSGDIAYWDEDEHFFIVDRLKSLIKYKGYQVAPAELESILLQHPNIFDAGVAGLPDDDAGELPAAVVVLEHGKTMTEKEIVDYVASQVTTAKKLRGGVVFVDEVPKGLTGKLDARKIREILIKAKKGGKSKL
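Purified P. pyralis luciferase, 10 nM final, with Km-level 10 uM D-luciferin and 10 uM ATP in 50 mM Tris acetate pH 7.5, 10 mM Mg acetate, 0.01% Tween-20, 0.05% BSA; 6-point qHTS titration about 60 µM downward; luminescence read.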
Starred values were filed as active, the others as inactive; ? = inconclusive; . = not tested or not shown; [ ] = another dose, or the depositor's remark. The list is not random: actives were taken first. Their share in the collection is about 7.4%. The call rests on the fitted dose curve; in most records, active means well fitted curve in the direction sought with a large enough effect; inconclusive means small, poorly fitted or top-dose-only effect, or another doubt; inactive means no such curve, though single readings can be large; an effect the other way counts as inactive or inconclusive. Potency means the concentration at half of the fitted maximal effect.

SMILES	Rab9 promoter act	ELG1 genotoxic	SMN2 splice up	NPC1 promoter act	FLuc counter
O=C1CC(c2ccccc2)=Nc2ccccc2N1	27.4%	-2.4%	-7.5%	1.9%	-11.9%
COc1cccc2sc3ccc(NCc4ccc5c(c4)OCO5)cc3c(=O)c12	3.1%	4.4%	.	1.9%	?
Cc1cc(/C=N/Nc2ncnc(N)c2[N+](=O)[O-])c(C)n1-c1ccccc1	-18.1%	?	.	?	0.0757µM*
O=C(N/N=C/c1sc(=O)n(Cc2ccc(Br)cc2)c1Cl)c1ccco1	2.9%	-5.7%	.	3.0%	-9.8%
COc1ccc(-c2cc(=O)oc3cc(O)ccc23)cc1	0.4%	-9.0%	.	2.8%	-5.2%
O=CN1CCc2c([nH]c3ccccc23)C1c1cccc2cccnc12 (stereo not drawn)	.	.	-6.8%	.	.
CCOC(=O)c1c(/N=C/c2ccc(OC)cc2O)sc2c1CCN(C)C2	-2.6%	-1.5%	.	1.4%	?
CC1(c2ccc(NC(=O)c3ccccc3F)cc2)CC1(Cl)Cl (stereo not drawn)	2.51µM*	?	.	3.55µM*	8.49µM*
C=CCNC(=O)C(=O)Nc1ccc2c(c1)N(S(=O)(=O)c1cccs1)CCC2	-13.2%	-5.9%	.	-9.6%	2.7%
CCOC(=O)c1ccc(S(=O)(=O)N2CCN(C3CC(=O)N(c4ccccc4C(F)(F)F)C3=O)CC2)cc1 (stereo not drawn)	-3.9%	-0.3%	.	-0.6%	2.9%
CC(=O)Nc1ccc(NC(=O)CCc2c(C)noc2C)cc1	-0.2%	5.7%	.	-2.0%	3.7%
CCOc1nc(NC(=O)NS(=O)(=O)Oc2cccc(F)c2)nc(-c2ccccc2)n1	.	.	-6.7%	.	?
O=C(c1cc(COc2ccc(F)cc2Cl)on1)N1CCSCC1	3.98µM*	?	.	2.82µM*	10.7µM*
COc1ccc(/C=C(/NC(=O)c2ccccc2)C(=O)N/N=C/c2ccncc2)cc1	1.9%	1.3%	-9.3%	-1.1%	-0.3%
CCOC(=O)Cc1csc(SCn2nnc3ccccc3c2=O)n1	-0.4%	1.5%	4.8%	3.4%	-2.8%
Cc1ccc(S(=O)(=O)CC(=O)Nc2nc3ccccc3s2)cc1	2.4%	-1.0%	.	-6.3%	-7.0%
N#Cc1ccc(NC(=O)COCc2cc(-c3ccc4c(c3)OCO4)on2)cc1	.	.	.	.	-10.4%
O=c1cc(-c2ccc(C(F)(F)F)cc2)oc2ccccc12	.	0.2%	.	.	.
CCCCOc1ccc(C(=O)Nc2sc3c(c2C(=O)OCC)CCCCC3)cc1	.	.	4.3%	.	-4.3%
COc1ccc(NC(=S)Nc2ccc(N)c([N+](=O)[O-])c2)cc1	11.8%	?	15.8µM*	9.3%	?
CCCn1c(C)cc(/C=C(\C#N)C(=O)OCC(=O)Nc2cccc(S(N)(=O)=O)c2)c1C	24.9%	4.6%	.	14.0%	3.79µM*
Cc1ccc(/C=N/c2sc3c(c2C#N)CCCCC3)o1	3.98µM*	1.46µM*	-32.2%	4.47µM*	0.169µM*
c1ccc(CCCc2nc(-c3ccccn3)no2)cc1	2.24µM*	?	20µM*	2.82µM*	16.9µM*
Cc1cccc(NC(=O)/C(C#N)=C/c2ccc(Cl)cc2)n1	-0.1%	-3.3%	.	1.0%	2.39µM*
O=C(/C=C/c1ccccc1)Nc1ccc(Cl)cn1	?	?	12.6µM*	?	2.69µM*
SMILES	Rab9 promoter act	ELG1 genotoxic	SMN2 splice up	NPC1 promoter act	FLuc counter
O=C(NCCc1ccccc1)c1ccc2nc(-c3ccco3)c(-c3ccco3)nc2c1	7.4%	-4.0%	-2.4%	0.3%	21.3µM*
COc1ccc(CCNC(=O)CSc2ccc(-c3ccccc3)nn2)cc1	-3.1%	1.5%	-1.4%	-3.1%	3.0%
Cc1cccc(-n2ncc3c(N4CCCc5ccccc54)ncnc32)c1	2µM*	2.31µM*	12.6µM*	2.82µM*	5.36µM*
Cc1nc2ccc(S(=O)(=O)Nc3ccc(-c4nc5cccnc5s4)cc3)cc2s1	-2.8%	10.6%	?	2.5%	?
Cc1ccc(C(=O)CSc2nsc(C)c2C#N)cc1	3.16µM*	?	12.6µM*	3.55µM*	10.7µM*
CN1C(C(=O)c2ccccc2)=C(NC(=O)c2ccccc2Br)c2ccccc2S1(=O)=O	.	.	-7.4%	.	2.2%
COc1cccc(NC(=O)COC(=O)C2CC(=O)N(c3ccc(C)cc3)C2)c1 (stereo not drawn)	-5.4%	-2.2%	.	-0.1%	.
COc1ccccc1COc1ccc2c(C)c(CCC(=O)O)c(=O)oc2c1C	2.7%	4.6%	.	-1.5%	23.9µM*
CCCS(=O)(=O)N1CCc2ccc(NC(=O)c3ccccc3Cl)cc2C1	-0.3%	-3.5%	.	1.5%	16.9µM*
O=C(CSc1nnc(-c2csc3c2CCCC3)o1)Nc1ccccc1	0.562µM*	0.581µM*	1.78µM*	?	-18.3%

Assay outcomes as filed in PubChem BioAssay.
